The supplement of paper PMC8975748
Counter-ions that a name gives are not always drawn.

System: Saccharomyces cerevisiae BY4741 SeMeCo community
Assay: z-score of prototroph abundance vs DMSO median; higher = larger share of this subpopulation than in DMSO controls
Conditions: 10 µM; 24 h; SM minimal medium; subpopulation (auxotrophy): Prototroph
Experimental: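 Fluorescent four-plasmid SeMeCo (self-establishing metabolically cooperating S. cerevisiae BY4741 community; plasmids pH-mRuby2, pL-mWasabi, pU-eCFP, pM-TagRFP657) was grown 24 h in minimal SM medium with each Selleck FDA-approved drug at 10 µM in 384-well plates. Cells were fixed and imaged by high-content confocal microscopy. For each auxotrophic subpopulation (and the prototroph), a z-score gives the deviation from the DMSO vehicle-control population median.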

Row | Compound | z-score of prototroph abundance
1 | CCCCOc1ccc(CC(=O)NO)cc1 [Bufexamac] | 1.23
2 | Cn1c(=O)c2c(ncn2CC(O)CO)n(C)c1=O (stereo not given) [Dyphylline] | 1.12
3 | O=C1CN(/N=C/c2ccc(-c3ccc([N+](=O)[O-])cc3)o2)C(=O)N1 [Dantrolene sodium hemiheptahydrate] | 1
4 | CC(C)C(=O)c1c(C(C)C)nn2ccccc12 [Ibudilast] | 0.24
5 | CN[C@H]1C(=O)N[C@@H]2Cc3ccc(cc3)Oc3cc4cc(c3O[C@@H]3O[C@H](C(=O)O)[C@@H](O)[C@H](O)[C@H]3NC(=O)CCCCCCCCC(C)C)Oc3ccc(cc3Cl)[C@@H](O)[C@@H]3NC(=O)[C@H](NC(=O)[C@@H]4NC(=O)[C@@H](NC2=O)c2cc(cc(O)c2Cl)Oc2cc1ccc2O)c1ccc(O)c(c1)-c1c(O[C@H]2O[C@H](CO)[C@@H](O)[C@H](O)[C@@H]2O)cc(O)cc1[C@@H](C(=O)NCCCN(C)C)NC3=O [Dalbavancin] | -0.15
6 | CC(C)(C)C(=O)C(Oc1ccc(Cl)cc1)n1ccnc1 (stereo not given) [Climbazole] | -9.09
7 | Cc1ccc(-c2ncc(Cl)cc2-c2ccc(S(C)(=O)=O)cc2)cn1 [Etoricoxib] | -0.04
8 | CSCC1CN(/N=C/c2ccc([N+](=O)[O-])o2)C(=O)O1 (stereo not given) [Nifuratel] | 1.73
9 | COc1ncnc(NS(=O)(=O)c2ccc(N)cc2)c1OC [Sulfadoxine] | -0.71
10 | Cc1cccc(C)c1NC(=O)C1CCCCN1C (stereo not given) [Mepivacaine HCl] | -0.33
11 | COc1nc2ccc(Br)cc2cc1[C@@H](c1ccccc1)[C@@](O)(CCN(C)C)c1cccc2ccccc12 [Bedaquiline fumarate] | -1.58
12 | CC[C@H](C)C(=O)O[C@H]1C[C@H](O)C=C2C=C[C@H](C)[C@H](CC[C@@H](O)C[C@@H](O)CC(=O)O)[C@H]21 [Pravastatin] | -1.08
13 | O=C(Cn1cnnn1)N[C@@H]1C(=O)N2C(C(=O)O)=C(CSc3nncs3)CS[C@H]12 [Ceftezole] | 0.89
14 | O=c1ccc2cc(O)c(O)cc2o1 [Esculetin] | 2.22
15 | COc1cc(NS(=O)(=O)c2ccc(N)cc2)nc(OC)n1 [SulfadiMethoxine sodium] | 0.53
16 | COc1ccc(C(Cl)=C(c2ccc(OC)cc2)c2ccc(OC)cc2)cc1 [Chlorotrianisene] | -0.67
17 | CC(C(O)c1ccc(O)cc1)N1CCC(Cc2ccccc2)CC1 (stereo not given) [Ifenprodil Tartrate] | 0.98
18 | CC(C)(C)C1CCC(CC2=C(O)c3ccccc3C(=O)C2=O)CC1 (stereo not given) [Buparvaquone] | -0.85
19 | CNCC[C@@H](Oc1ccccc1C)c1ccccc1 [Atomoxetine HCl] | 0.61
20 | COC(=O)Nc1nc2cc(C(=O)c3ccc(F)cc3)ccc2[nH]1 [Flubendazole] | 0.01

Row | Compound | z-score of prototroph abundance
21 | CN(Cc1ccc(C(C)(C)C)cc1)Cc1cccc2ccccc12 [Butenafine HCl] | 1.36
22 | C[C@H]1NCc2cc(-c3ccc4c(=O)c(C(=O)O)cn(C5CC5)c4c3OC(F)F)ccc21 [Garenoxacin] | -0.68
23 | CC(C)c1c(C(=O)Nc2ccccc2)c(-c2ccccc2)c(-c2ccc(F)cc2)n1CC[C@@H](O)C[C@@H](O)CC(=O)O [Atorvastatin Calcium] | -7.41
24 | C(=C\c1ccccc1)/CN1CCN(C(c2ccccc2)c2ccccc2)CC1 [Cinnarizine] | -1.14
25 | O=C1c2cccc3c2[C@H](CCC3)CN1[C@@H]1CN2CCC1CC2 [Palonosetron] | -0.11
26 | CCN(CC)CCOCCOC(=O)C1(c2ccccc2)CCCC1 [Pentoxyverine Citrate] | 0.37
27 | Cc1ccc(-c2cc(C(F)(F)F)nn2-c2ccc(S(N)(=O)=O)cc2)cc1 [Celecoxib] | 0.84
28 | C#C[C@]1(O)CC[C@H]2[C@@H]3CCC4=CC(=O)CC[C@@H]4[C@H]3CC[C@@]21CC [Levonorgestrel] | 0.69
29 | CN1CC(=O)N2[C@H](c3ccc4c(c3)OCO4)c3[nH]c4ccccc4c3C[C@@H]2C1=O [Tadalafil] | -0.42
30 | CC(=O)N[C@H]1[C@H]([C@H](O)[C@H](O)CO)OC(C(=O)O)=C[C@@H]1NC(=N)N [Zanamivir] | -0.31
31 | CNCc1cc(-c2ccccc2F)n(S(=O)(=O)c2cccnc2)c1 [Vonoprazan Fumarate (TAK-438)] | 0
32 | Cc1c(-c2ccc(O)cc2)n(Cc2ccc(OCCN3CCCCCC3)cc2)c2ccc(O)cc12 [Bazedoxifene Acetate] | -0.23
33 | Nc1nc(N)c2nc(-c3ccccc3)c(N)nc2n1 [Triamterene] | 3.28
34 | CC(=O)OCC[N+](C)(C)C [Acetylcholine iodide] | 1.05
35 | C[C@@H]1O[C@@H]1P(=O)(O)O [Fosfomycin Disodium] | 0.42
36 | O=C(O)CCc1nc(-c2ccccc2)c(-c2ccccc2)o1 [Oxaprozin] | 2.48
37 | CC(C(=O)O)c1ccc(C(=O)c2cccs2)cc1 (stereo not given) [Suprofen] | 0.24
38 | O=C(O)CCCCCCCC(=O)O [Azelaic acid] | -0.32
39 | O=C(O)CCNC(=O)c1ccccc1 [Betamipron] | -0.09
40 | COCCOC(=O)C1=C(C)NC(C)=C(C(=O)OC(C)C)C1c1cccc([N+](=O)[O-])c1 (stereo not given) [Nimodipine] | 0.04
